High-throughput results (PubChem BioAssay)
PMP22 txn: PMP22 gene transcription modulation. Potency, µM (highest dose often 57.5 µM), for the others: top-dose activity change, negative = inhibition, hits mostly inhibitors. S16 Pmp22-F2sN Schwann cells, FLuc/NLuc coincidence luminescence, 24 h. AID 1508649. 2% of 43,000 active; active = clear falling dose curves in both reporters; inconclusive = both reporters move, but less clearly or upward; inactive = either reporter flat; the % is the NLuc reporter signal; also: potency is read from the fitted curve at half-maximal effect; % is scaled to controls: 0 for no effect and ±100 for the full control effect
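Luminescent read-out of sequential FLuc and NLuc signals from a reporter embedded in the Pmp22 3' UTR of S16 Schwann cells, taken after 24 h compound exposure at 37C; compounds reducing both signals score as inhibitors of expression.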
p53null 39C kill: selectivity test: cytotoxicity in p53 null cells, nonpermissive temperature; H1299 p53-null (neo) cells, 39C, ATPlite viability, 24 h; Potency, µM (doses to about 46.1 µM), inactives show at the top dose activity, negative = cell killing, usual class: cytotoxic; 0.97% of 55,000 active; AID 904;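 also: potency is read from the fitted curve at half-maximal effect; 0% = DMSO only and -100% = full killing by 100 µM tamoxifen; nearly all actives have a fitted effect of over 50% in size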
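ATP-luminescence viability readout (ATPlite, 20 min RT) after 24 hr compound treatment at 39C of H1299-neo or H1299-p53A138V cells; titration up to 46 uM; normalized to DMSO and 100 uM tamoxifen; Hill-fit AC50.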
mTORC1 inh: reduces mTORC1 signaling in Tsc2 and p53 null MEF cells | Tsc2-/- p53-/- MEF, phospho-rpS6 immunofluorescence/PI, 24 h | Potency, µM (highest dose often 38.3 µM), inactives show at the highest dose activity change, negative = inhibition, hits mostly inhibitors | 0.78% of 44,000 active | AID 493208;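 also: potency is read from the fitted curve at half-maximal effect; plate controls were DMSO for no effect and rapamycin for full effect; nearly all actives have a fitted effect of over 50% in size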
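Tsc2-/-, p53-/- mouse embryonic fibroblasts (empty-vector line) exposed to compound 24 hrs at 37 C, fixed, immunostained for phospho-rpS6 and counterstained with propidium iodide. Acumen laser scanning gives % positive cells from Alexa 488/PI ratio, thresholded using 7.5 nM rapamycin; PI count gives viability.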
p53null 32C tox: selectivity test: cytotoxicity in p53 null cells, permissive temperature. H1299-neo p53 null cells, ATP luminescence, 24 h, 32C. Potency, µM (highest dose often 46.1 µM), for inactives: at the top dose activity change, negative = cytotoxicity, usual class: cytotoxic. 0.62% of 55,000 active. AID 903;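 also: potency is read from the fitted curve at half-maximal effect; 0% = DMSO only and -100% = full killing by 100 µM tamoxifen; nearly all actives have a fitted effect of over 55% in size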
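H1299-neo (p53 null) cells, 600/well, treated 24 h at 32C with compound up to 46 uM; ATPlite luminescence viability, normalized to DMSO and 100 uM tamoxifen; AC50 by Hill fit.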
S16 viability: cytotoxicity in S16 Pmp22-F2sN Schwann cells; 0.48% of 43,000 active; Potency, µM (top dose mostly 57.5 µM), for the others: top-dose activity change, negative = cytotoxicity, actives largely listed as cytotoxic; S16 Pmp22-F2sN Schwann cells (luciferase reporters placed in the Pmp22 gene) viability, CellTiter-Glo, 24 h; AID 1508642; also: potency is read from the fitted curve at half-maximal effect; % is scaled to controls: 0 for no effect and ±100 for the full control effect; nearly all actives have a fitted effect of over 65% in size
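Rat S16 Schwann reporter line, 24 h treatment with library compounds delivered at 23 nL per well. Cell viability by CellTiter-Glo luminescence.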
SKOV3 invasion: ovarian cancer metastasis inhibition, 3D TME model. SKOV3ip1-GFP adhesion/invasion on 3D omental model, fluorescence. Potency, µM (titrated, usually from 45.8 µM), for the others: at the top dose activity change, negative = inhibition, actives largely listed as inhibitors. 0.1% of 46,000 active;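 also: potency is read from the fitted curve at half-maximal effect; plate controls were DMSO wells for no effect and tomatine positive control wells for full effect; nearly all actives have a fitted effect of over 65% in size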
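A 3D layer of primary human omental fibroblasts, mesothelial cells, fibronectin and collagen I, grown 48 hr, received SKOV3ip1-GFP cells in serum-free medium plus compounds at 0.36-46 umol/L. After 2 hr RT and 16 hr 37 C, fixed adherent GFP cells were counted; normalized to DMSO and tomatine.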
NLuc sat counter: inhibits NanoLuc at saturating substrate, PMP22 counter-screen. shares compounds with PMP22 txn. Secreted NLuc enzyme (filtered S16 cell medium), Nano-Glo luminescence. Potency, µM (series often up to 57.5 µM), for inactives: at the highest dose activity change, negative = inhibition, hits mostly inhibitors. 4% of 690 active. AID 1508638; also: potency is read from the fitted curve at half-maximal effect; % is scaled to controls: 0 for no effect and ±100 for the full control effect
NLuc Km counter: inhibits NanoLuc under Km conditions, PMP22 counter-screen; shares compounds with PMP22 txn; secreted NLuc enzyme, coelenterazine luminescence, Km conditions; Potency, µM (doses to about 57.5 µM), for inactives: top-dose activity change, negative = inhibition, hits mostly inhibitors; 5% of 690 active; AID 1508639; also: potency is read from the fitted curve at half-maximal effect; % is scaled to controls: 0 for no effect and ±100 for the full control effect
FLuc counter: inhibits firefly luciferase, PMP22 counter-screen. purified P. pyralis FLuc, luminescence, 10 min. shares compounds with PMP22 txn. 690 tested, under 10 active. Potency, µM (titrated, usually from 57.5 µM), for the others: at the highest dose activity, negative = inhibition, hits mostly inhibitors. AID 1508640; also: % of control where 0% means no effect
Target sequence (P08659 whole entry, looked up): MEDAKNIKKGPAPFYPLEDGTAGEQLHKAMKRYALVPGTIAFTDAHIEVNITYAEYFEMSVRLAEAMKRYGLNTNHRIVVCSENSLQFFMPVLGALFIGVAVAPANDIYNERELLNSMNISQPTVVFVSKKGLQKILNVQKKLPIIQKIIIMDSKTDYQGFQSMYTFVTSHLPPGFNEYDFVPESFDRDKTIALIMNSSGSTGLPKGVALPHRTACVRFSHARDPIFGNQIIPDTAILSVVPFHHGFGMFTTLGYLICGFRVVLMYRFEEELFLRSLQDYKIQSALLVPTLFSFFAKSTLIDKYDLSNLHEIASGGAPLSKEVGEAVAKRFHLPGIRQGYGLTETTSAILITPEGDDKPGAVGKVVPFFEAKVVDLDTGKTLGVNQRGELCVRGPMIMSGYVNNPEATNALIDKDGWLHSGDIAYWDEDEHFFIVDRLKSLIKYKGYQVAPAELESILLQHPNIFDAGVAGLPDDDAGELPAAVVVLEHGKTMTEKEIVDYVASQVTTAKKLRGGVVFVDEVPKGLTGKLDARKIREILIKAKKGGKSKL
S16 viab conf: S16 Schwann cell cytotoxicity, confirmatory; Potency, µM (doses to about 57.5 µM), without a hit: top-dose activity change, negative = viability loss, hits mostly cytotoxic; S16 Schwann cells viability, CellTiter-Glo ATP luminescence, 24 h; shares compounds with PMP22 txn; 7% of 690 active; AID 1508641; also: potency is read from the fitted curve at half-maximal effect; % is scaled to controls: 0 for no effect and ±100 for the full control effect
PMP22 txn conf: PMP22 transcription modulation, confirmatory; shares compounds with PMP22 txn; S16 Schwann cells Pmp22-F2sN, dual luciferase, 24 h; Potency, µM (titrated, usually from 57.5 µM), for inactives: at the top dose activity change, negative = inhibition, hits mostly inhibitors; 22% of 690 active; active = clear falling dose curves in both reporters; inconclusive = both reporters move, but less clearly or upward; inactive = either reporter flat; the % is the FLuc reporter signal; also: potency is read from the fitted curve at half-maximal effect
Numbers without * were called inactive; i = inactive; ? = inconclusive; · = not tested or not shown; [ ] = another dose, or the depositor's remark. A selection: hits, their analogues and other compounds. The true share with any hit is near 3.1%. Unless noted, calls follow the shape of the dose curve; as a rule, active = well fitted curve in the direction sought with a large enough effect; inconclusive = small, poorly fitted or top-dose-only effect, or another doubt; inactive = no such curve, though single readings can be large; an effect the other way counts as inactive or inconclusive.

SMILES	PMP22 txn	p53null 39C kill	mTORC1 inh	p53null 32C tox	S16 viability	SKOV3 invasion	NLuc sat counter	NLuc Km counter	FLuc counter	S16 viab conf	PMP22 txn conf
CC[C@]1(O)C[C@H]2CN(CCC3=c4ccccc4=N[C]3[C@@](C(=O)OC)(c3cc4c(cc3OC)N(C)[C@H]3[C@@](O)(C(N)=O)[C@H](O)[C@]5(CC)C=CCN6CC[C@]43[C@@H]65)C2)C1	·	·	·	·	·	0%	·	·	·	·	·
COc1ccc(-c2c(C)nn3c(N4CCN(c5ccccc5)CC4)cc(C)nc23)cc1OC	17µM*	16%	-13%	0%	-13%	0%	?	?	-4%	-16%	?
c1nc2nc(Nc3ccc(N4CCOCC4)cc3)nc(NC3CCCCC3)c2[nH]1	·	·	·	·	·	-4%	·	·	·	·	·
Cn1nc(C(=O)NCc2ccc(Cl)cc2)c2c1-c1ccccc1S(=O)(=O)C2	15µM*	-8%	9%	-2%	?	-6%	-9%	-17%	0%	2%	?
CC1=Nc2cc(C(=O)NCCc3ccc(Cl)cc3)ccc2Sc2c(C)ccc(C)c21	7.8µM*	?	-11%	35%	-7%	i	-5%	4%	2%	?	?
Nc1nc(F)nc2c1ncn2[C@@H]1O[C@H](COP(=O)(O)O)[C@@H](O)[C@H]1O	·	·	·	·	·	-17%	·	·	·	·	·
CNC(=O)c1cccc(-c2ccc3c(N4CCOC[C@H]4C)nc(N4CCOC[C@H]4C)nc3n2)c1	·	·	·	·	·	-17%	·	·	·	·	·
O=C(CCn1cnnn1)Nc1cc(C(F)(F)F)cc(C(F)(F)F)c1	3.9µM*	-1%	-5%	-16%	-5%	i	-10%	3%	-10%	1%	?
COc1ccc2c(c1)CC[C@@H](CN(C)CC(=O)O)[C@H]2c1ccccc1	·	·	·	·	·	4%	·	·	·	·	·
N#Cc1c(C(F)(F)F)cc(-c2cccs2)nc1SCC(=O)Nc1ccc(Cl)cc1	19µM*	-19%	?	2%	-5%	4%	-4%	3%	-5%	9%	?
Cc1cccc2c1CC[C@H](CN1CCC(c3c(Cl)cccc3Cl)CC1)C[C@@H]2O	·	·	·	·	·	8%	·	·	·	·	·
COc1ccc(Cl)cc1NC(=O)CSC1=Nc2ccccc2C2=NC(CCC(=O)NCc3ccco3)C(=O)N12 (configuration not stated)	20µM*	0%	-7%	17%	?	3%	?	?	-7%	-18%	?
CN(C)c1nc(Cc2ccc(NC(=O)c3ccc4ccccc4c3)cc2)nc(Cl)c1CC(=O)O	·	·	·	·	·	-21%	·	·	·	·	·
COc1ccc(NC(=O)c2ccc3c(=O)n4nc(Nc5ccccc5C)sc4nc3c2)cc1	?	16%	-3%	-9%	11%	3%	·	·	·	·	·
Cc1cccc(NC(=O)Cn2c(=O)c3cccn3c3ccccc32)c1C	?	86%	?	-12%	-2%	0%	-2%	3%	2%	15%	-26%
CC[C@H](C=C[C@@H](C)[C@H]1CC[C@H]2[C@@H]3CC=C4C[C@@H](O)CC[C@]4(C)[C@@H]3CC[C@]12C)C(C)C	·	·	·	·	·	1%[23.2 µM]	·	·	·	·	·
COc1ccc(C(C)=O)cc1CSc1nc(Nc2ccc(F)c(F)c2)c2ccccc2n1	18µM*	-4%	-1%	11%	-17%	0%	?	?	-1%	0%	?
